MBD2 DNA inh: inhibitors of human MBD2 binding to methylated oligonucleotide. Q9UBB5. TR-FRET. inhibition, % at 4.4 µM. 370,000 tested, 0.31% active. AID 686964; in the data active = inhibition above about 13%
rCAG RNA binder: r(CAG) repeat RNA binding; TO-PRO-1 dye displacement fluorescence; inhibition, % at 3 µM; 370,000 tested, 1.3% active; AID 651821;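 active = inhibition above the plate cutoff, the mean of all test compounds on that plate plus 3 SD, cut at about 35% in these data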;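 also: 0% = DMSO alone and 100% = 100 µM mitoxantrone as full dye displacement; higher means more dye released from RNA so lower well fluorescence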
LEDGF integ inh: blocks HIV-1 LEDGF/p75-dependent DNA integration | inhibition, % at 3.7 µM | TR-FRET IN-LEDGF/p75 DNA integration, Eu/Cy5 | 370,000 tested, 0.64% active;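 active = inhibition above the screen-wide mean plus 3 SD, cut at about 13% in these data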;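 also: signal is the Cy5 over europium emission ratio at 671 and 618 nm; 0% = plate median of compound wells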
UHRF1 MBD2 ctr: human UHRF1 methylated DNA binding inhibitors; AID 687016; 370,000 tested, 0.75% active; inhibition, % at 4.4 µM; Q96T88; UHRF1 binding to methylated oligo, TR-FRET; in the data active = inhibition above about 21%;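 also: UHRF1 SRA domain binding a hemimethylated CpG hairpin DNA probe; 0% = median of test compound wells and 100% = reference inhibitor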
PG9 Ab binder: binds the HIV-1 gp120 antibody PG9; TR-FRET gp120-PG9 antibody binding; 360,000 tested, 0.43% active; inhibition, % at 6.7 µM; in the data active = inhibition above about 8.5%
DNMT1 block: blocks human DNA methyltransferase DNMT1 | P26358 | AID 588458 | 360,000 tested, 0.83% active | DNMT1 molecular beacon, Hinp1I cleavage, fluorescence | inhibition (reported as % activation of signal), % at 10 µM; in the data active = inhibition above about 50%
DNMT1 interf DR: beacon fluorescence artifact, dose response counter-screen. shares compounds with DNMT1 block. molecular beacon fluorescence, spectral interference counter-screen. IC50, µM. 200 tested, under 10 active. AID 602382; call rule not given here
DNMT1 inh conf: confirmation of human DNMT1 inhibitors; shares compounds with DNMT1 block; DNMT1 molecular beacon HinP1I cleavage, fluorescence; inhibition, % at 10 µM; 2,300 tested, 8% active; AID 602385;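 active = average inhibition of at least 30% in the single-concentration confirmation test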
DNMT1 interf: shows spectral interference in the DNMT1 beacon assay. activation (fluorescence interference), % at 10 µM. AID 602387. shares compounds with DNMT1 block. DNMT1 molecular beacon spectral interference counterscreen, fluorescence 485/520. 2,300 tested, 1% active;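 active = activation of at least 30% at 10 µM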;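 also: DNMT1 catalytic domain with a HinP1I cleavage step and a FAM/dabcyl DNA beacon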
* marks the source's active call; other numbers are inactive results; · = no result given. An excerpt weighted towards active compounds, which were near 3.5% of everything screened.

SMILES	MBD2 DNA inh	rCAG RNA binder	LEDGF integ inh	UHRF1 MBD2 ctr	PG9 Ab binder	DNMT1 block	DNMT1 inh conf	DNMT1 interf	others
COc1ccc(/C=N/Nc2cc(N(C)C)nc(N(C)C)n2)cc1	-8	-1	2	-7	-2	51*	-3	-11
COc1ccc(CNC(=O)COC(=O)c2ccc(S(=O)(=O)NCc3ccco3)cc2)cc1	4	8	11	12	-2	51*	0	1
COc1ccc(O)c(C(=O)c2cnn(C(=O)c3ccc(C)cc3)c2)c1	-4	1	2	-4	-1	55*	-1	-3
COc1ccc(C(C#N)=Cc2cc(OC)c(OC)c(OC)c2)cc1	-1	0	5	-1	-2	·	·	·
CCCCc1nnc(NC(=O)CSc2nc(O)c(Cc3ccccc3)c(=O)[nH]2)s1	7	0	0	5	0	4	·	·
O=C1/C(=C/c2cccnc2)SC(=S)N1NS(=O)(=O)c1ccccc1	-4	14	3	-4	-3	2	·	·
CCNc1nc(NCC)nc(C(=O)NN)n1	1	-2	-1	2	-1	91*	5	6
C=CCNC(=O)c1c(N)n(-c2cccc(S(N)(=O)=O)c2)c2nc3ccccc3nc12	-1	18	5	2	2	-25	·	·
Cc1nn(C)c(C)c1NC(=O)CSc1nc(Cc2ccccc2)nc2c1cnn2-c1ccccc1	3	2	1	16	-1	51*	1	-1
C/C(CC(C)C)=N\NS(=O)(=O)c1ccc(C)c([N+](=O)[O-])c1	-5	2	0	1	0	86*	1	10
CCOC(=O)C1Nc2ccc(C(F)(F)F)cc2C2c3ccccc3CC12 (stereo unspecified)	0	-1	0	-2	-1	3	·	·
O=C(CN1C(=O)/C(=C/c2ccc(Cl)cc2)SC1=S)NC1C=CS(=O)(=O)C1 (stereo unspecified)	-4	5	0	4	-2	65*	6	2
COC(=O)c1ccccc1NC(=O)c1noc2c1CCC2	8	16	2	11	0	99*	3	4
Cc1oc2c(c1C(=O)c1ccc(Cl)cc1)C(=O)C(=O)c1ccccc1-2	1	10	1	0	0	74*	21	-9	DNMT1 interf DR=>99
CCC(CC)C(=O)N(C)c1c(C)nc2c(OCc3ccccc3C)cccn12	6	-2	3	4	3	68*	0	0
CCOc1ccc2nc(NC(=O)CN3CCN(C)CC3)sc2c1	1	-2	-2	11	0	73*	3	5
NC(=S)N/N=C/c1coc2c(ccc3ccccc32)c1=O	-6	5	1	-8	-3	55*	2	-7
CCOc1ccc(/C=N/NC(=O)c2cc3c(OC)cccc3[nH]2)cc1	-2	5	0	-1	0	83*	4	-3
O=C(CC1SC(N2CCOCC2)=NC1=O)Nc1ccc(Cl)c(C(F)(F)F)c1 (stereo unspecified)	-6	2	2	0	-1	3	·	·
Cc1ccc(NC(=O)c2nc[nH]c2C(=O)NCCCCNC(=O)c2[nH]cnc2C(=O)Nc2ccc(C)cc2)cc1	3	2	-1	-1	-1	89*	2	-4
O=C(COC(=O)/C=C/c1cccc(C(F)(F)F)c1)NC(c1ccccc1)c1ccccc1	5	-2	-1	4	-1	56*	0	3
COC(=O)c1cc(C(c2ccccc2O)C2CCCO2)n2cccc(C(C)(C)C)c12 (stereo unspecified)	4	7	2	-2	·	·	·	·
COc1cc(N(C(C)=O)c2ccc(O)cc2)c2ncccc2c1	5	11	-2	3	0	-30	·	·
COc1ccc(-c2ccc3c(=O)cc(-c4ccsc4)oc3c2)cn1	1	4	0	-3	5	53*	1	2
COC(=O)[C@]12C[C@H](CC(=O)N3CCN(C(=O)C4CC4)CC3)C(=O)N(CCc3ccc(OC)c(OC)c3)C1=C[C@H](C1CCCC1)O[C@@H]2C	4	3	-1	0	·	·	·	·
SMILES	MBD2 DNA inh	rCAG RNA binder	LEDGF integ inh	UHRF1 MBD2 ctr	PG9 Ab binder	DNMT1 block	DNMT1 inh conf	DNMT1 interf	others
O=C(CSc1nnc(-c2ccccc2)n1-c1ccc(Cl)cc1)Nc1ccccc1-c1ccccc1	-2	10	5	1	·	·	·	·
NC(=O)CC(NC(=O)Cc1cccc2ccccc12)c1ccc(NC2CCCCC2)c([N+](=O)[O-])c1 (stereo unspecified)	0	6	-2	-1	0	64*	2	4
COc1cccc(N2[C@@H](CC(=O)O)c3ccc(/C=C/C(=O)O)cc3S2(=O)=O)c1	12	8	3	20	1	102*	1	1
C=CCN1C(=O)[C@@H](CC(=O)NCc2cccs2)[C@]2(C(=O)OC)CCCCC=C12	3	6	1	3	·	·	·	·
COC(=O)C1=C(C)N(Cc2ccccc2C(F)(F)F)C(=NCc2ccc(C(F)(F)F)cc2)NC1c1ccc(C(F)(F)F)cc1 (stereo unspecified)	7	2	2	-1	-4	·	·	·
CC(C)(C)C(=O)Nc1nnc(CC(=O)NCc2ccccc2)s1	3	-3	0	-2	-3	61*	7	4
Cc1cc(S(=O)(=O)N2CCCC2)ccc1OCC(=O)Nc1ccc(C(N)=O)cc1	-5	3	1	2	0	-1	·	·
Cc1cccc(C)c1NC(=O)C(c1ccccc1)n1c(=O)c(-c2ccco2)nc2ccccc21 (stereo unspecified)	2	31	1	-3	-3	·	·	·
COc1cccc(C2C(C(=O)c3cccs3)=C(O)C(=O)N2c2cc(C)on2)c1 (stereo unspecified)	2	7	3	-3	5	0	·	·
C=CCCC(=O)N1C[C@H]2CON(C)[C@H]2C[C@H]1c1cccc(Oc2ccccc2)c1	-6	0	-1	0	-3	3	·	·
COc1cc(/C=C(\C#N)c2nc3ccccc3s2)ccc1OCC(=O)Nc1ccccc1	·	·	·	·	·	57*	5	6
COc1cccc(CNS(=O)(=O)c2ccccc2Br)c1OC	-3	1	2	3	-1	6	·	·
Cc1ccc(CSCC(=O)N/N=C/c2ccc(OCC(=O)Nc3ccc(C)cc3)cc2)cc1	-1	3	-5	8	0	69*	5	4
CNC(=O)c1cnn(-c2nc(-c3ccc(OC)cc3)cs2)c1C(F)(F)F	-6	-1	1	-2	-1	1	·	·
O=C(O)CCCCN1C(=O)/C(=C\c2ccc(OCc3ccccc3)c(OCc3ccccc3)c2)SC1=S	-2	6	-4	3	-1	81*	15	-2
COc1ccc(NC(=O)CSCc2ccc(C#N)cc2)c(OC)c1	0	-5	0	0	-3	-5	·	·

Screening results deposited in PubChem BioAssay by several laboratories.
